PERK inh: inhibitors of human PERK kinase | CHO PERK-DD fusion, SEAP luminescence translation reporter | inhibition, % at 5.6 µM | Q9NZJ5 | 220,000 compounds, 0.17% hits;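 active means inhibition above the mean inhibition of all tested compounds plus 3 SD, set separately per screening campaign, cut at about 2.9% in these data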;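 further: PERK kinase domain activated by AP20187 dimerizer at 100 nM; 0% = DMSO with dimerizer and 100% = rapamycin at 8.4 µM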
PABP FP inh: blocks human PABP binding to poly(A) RNA; 290,000 compounds, 1% hits; fluorescence polarization; AID 2014; inhibition, % at 35 µM; P11940;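 further: calls also rest on retests at 20 µM and on dose response follow-up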
Target sequence (P11940 whole entry, looked up): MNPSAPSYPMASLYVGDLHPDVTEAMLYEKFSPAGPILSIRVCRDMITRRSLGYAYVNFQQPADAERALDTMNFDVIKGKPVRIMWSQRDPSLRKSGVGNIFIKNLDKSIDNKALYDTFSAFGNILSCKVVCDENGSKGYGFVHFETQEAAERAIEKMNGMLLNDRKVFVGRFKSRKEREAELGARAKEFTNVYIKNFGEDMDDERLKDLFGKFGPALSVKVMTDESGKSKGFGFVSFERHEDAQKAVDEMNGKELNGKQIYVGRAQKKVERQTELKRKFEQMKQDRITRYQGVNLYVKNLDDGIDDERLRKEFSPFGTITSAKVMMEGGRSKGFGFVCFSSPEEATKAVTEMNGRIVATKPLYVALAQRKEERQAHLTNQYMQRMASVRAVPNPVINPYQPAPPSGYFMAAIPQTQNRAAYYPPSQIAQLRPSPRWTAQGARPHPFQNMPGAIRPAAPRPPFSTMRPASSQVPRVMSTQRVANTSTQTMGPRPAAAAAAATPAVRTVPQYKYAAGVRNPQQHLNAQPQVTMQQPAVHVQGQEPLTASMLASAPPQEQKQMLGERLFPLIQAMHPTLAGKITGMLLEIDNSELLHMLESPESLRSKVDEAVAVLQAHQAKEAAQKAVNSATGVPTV
eIF4E-4G inh: blocks eIF4E binding to eIF4G | P63073+Q04637 | TR-FRET eIF4E-eIF4GI(517-606) binding, 2 h | inhibition, % at 21.7 µM | 220,000 compounds, 0.37% hits;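 active means inhibition above about 30%, limit read from the data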;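 further: 0% = full FRET control wells and 100% = background wells lacking eIF4GI fragment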
eIF4H FP inh: inhibitors of RNA binding by human eIF4H | Q15056 | eIF4H fluorescence polarization binding assay | inhibition, % at 35 µM | 290,000 compounds, 0.94% hits;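 further: calls also rest on retests at 20 µM and on dose response follow-up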
MLLE-PAM2 inh: inhibitors of microRNA-mediated deadenylation, human PABP1 MLLE binding. 360,000 compounds, 0.36% hits. AID 588489. GST-MLLE / FITC-PAM2 fluorescence polarization. inhibition, % at 20 µM. P11940; in the data active means inhibition above about 35%, passing the limit was not always enough;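 further: plate controls were DMSO wells with GST-MLLE for no effect and wells lacking GST-MLLE protein for full effect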
* = called active by the depositor; ? = inconclusive; · = not tested or not shown; + = active, no number; [ ] = dose if it differs, or a comment. Sampled rows, rich in hits. Any-hit rate of the full collection: about 1.6%. Unless noted, how the calls were made is not given here.

SMILES	PERK inh	PABP FP inh	eIF4E-4G inh	eIF4H FP inh	MLLE-PAM2 inh
COc1cc(OC)cc(C(=O)NCc2ccc3[nH]c(C)cc3c2)c1	0	0	-5	2	7
C=CCNc1cc(N2CCCC2)ccc1[N+](=O)[O-]	0	-17	-3	-7	3
O=C(O)c1ccccc1C(=O)N1CCN(c2ccccc2)CC1	1	2	-1	-8	1
COc1ccc(C(N)=S)c(OC)c1	1	10	-1	-9	39*
Cc1c(O)nc2ccccn2c1=O	1	-18	3	-12	10
CC(=O)Nc1ccc(NC(=O)C(C)n2nc(C)c([N+](=O)[O-])c2C)cc1 (stereo not drawn)	3.0*	-6	2	-4	-2
CCOC(=O)C1=C(COC(=O)c2cccs2)NC(=O)NC1C (stereo not drawn)	·	·	·	·	2
Cc1ccccc1NC1=C(Cl)C(=O)OC1OC(=O)c1ccccc1C (stereo not drawn)	0	1	0	-12	19
Cc1cc(C)cc(-n2c(SCC(=O)Nc3cccc(S(=O)(=O)NC4=NCCCCC4)c3)nc3ccccc3c2=O)c1	-1	97*	1	+	-12
O=C(COC(=O)C1CCN(S(=O)(=O)c2ccc3c(c2)OCCO3)CC1)NC1CCS(=O)(=O)C1 (stereo not drawn)	·	·	·	·	-3
COc1ccc(OC)c(NC(=O)COC(=O)c2cc3c(s2)CCC3)c1	0	?	37*	?	-5
COc1ccccc1NC(=O)Cn1c(=O)c(N(C)C)c(N)n(C)c1=O	-1	1	0	0	3
COc1ccnc(CN(C)C(=O)C2CCC(=O)N(CCN(C)C)C2)c1 (stereo not drawn)	·	27	·	54*	-8
O=c1c2c([N+](=O)[O-])cc([N+](=O)[O-])cc2sn1-c1ccc(Br)cc1	1	0	33*[fluorescence artefact?]	-1	3
COc1cccc2c(=O)n(CC(=O)Nc3ccccc3F)ccc12	0	12*	4	?	2
CN1CCN(NC(=S)NC2CCCCC2)CC1	1	0.9*	2	87*	-12
COc1ccc(CCC(=O)Nc2ccc(C)c(S(=O)(=O)N(C)C)c2)cc1OC	0	-5	2	5	2
CCC(C)COC(=O)C(C#N)c1nc2ccccc2nc1N1CCCCC1 (stereo not drawn)	1	12	-9	-1	-17
CCOC(=O)c1[nH]c(CSc2nnnn2-c2ccccc2C)c(C(=O)OCC)c1C	-1	14	-4	16	-71
Cn1c(=O)c2c(SCC(=O)Nc3ccccc3F)nc(-c3ccccc3F)nc2n(C)c1=O	·	6	·	12	-4
O=C1CNC(=O)/C(=C/c2ccco2)N1	0	-7	-1	106*	7
Cc1ccc2c(c1)-c1c(ssc1=S)C(C)(C)N2C(=O)CSC1=NCCS1	-1	-6	-15	-1	32
COC(=O)c1ccc(CSc2nc3ccc(Cl)cc3[nH]2)o1	-1	-2	6	3	·
CCOc1ccccc1Nc1nnc(SCc2nnc(-c3cc(OC)c(OC)c(OC)c3)o2)s1	-1	6	2	-5	-39
O=C(N/N=C/C=C/c1ccco1)c1ccccc1Cl	1	+	2	78*	0
SMILES	PERK inh	PABP FP inh	eIF4E-4G inh	eIF4H FP inh	MLLE-PAM2 inh
CCCCOC(=O)n1c(=S)oc2cc(Cl)ccc21	1	3	14	-4	-109
Cc1ccc(-c2ccc(/C=N\NC(=O)c3cc4c(ccc5ccccc54)o3)o2)cc1[N+](=O)[O-]	0	2	19	-7	-3
Cc1ccc(Sc2cnc(N)nc2C)cc1	1	62*	0	+	2
CCn1cc(C(=O)OCC(=O)c2cc(C)n(-c3ccc(OC(F)F)cc3)c2C)c(=O)c2ccc(C)nc21	0	-6	45*[fluorescence artefact?]	7	10
S=c1nc(C2COc3ccccc3O2)[nH][nH]1 (stereo not drawn)	0	-6	6	6	29
COC(=O)[C@@H](N)CS	3.0*	-4	2	-2	36
S=c1[nH]nc(-c2ccco2)n1/N=C/c1ccc(Cl)cc1	1	0	33*	2	-26
O=C(CN1C(=O)S/C(=C/c2ccncc2)C1=O)N1CCOCC1	1	-4	1	0	49*
O=C(CN1C(=O)/C(=C2/SC(=S)N(CCS(=O)(=O)O)C2=O)c2ccccc21)Nc1cccc(C(F)(F)F)c1	·	·	·	·	14
CC(C)Cn1c(SCC(=O)c2c(N)n(C)c(=O)n(C)c2=O)nc2ccccc21	0	-12	1	4	-114
CCOC(=O)C(C)Sc1nnc(Cc2cc(=O)[nH]c(=O)[nH]2)n1-c1ccc(Cl)cc1 (stereo not drawn)	0	-4	8	2	45*
Cc1nc2ccccc2c(=O)n1/N=C/c1ccco1	0	1	0	6	-2
Cc1ccc(-c2c(C#N)c(N)nc3c2CCCCC3)o1	0	85*	-1	63*	9
O=C(Cc1ccc2ccccc2c1)Nc1ccccc1Br	·	4	·	-5	3
CCOC(=O)Cc1csc(NC(=O)c2sc3nc4ccc(CC)cc4cc3c2N)n1	-1	10	-29	-2	-18
CS(=O)(=O)Nc1ccc(C(=O)NCCSCc2ccco2)cc1	-1	-5	-5	-11	25
O=c1cc(CN2CCCc3ccccc32)nc2sccn12	0	-16	5	94*	124
COc1cccc(NC(=O)CSc2nnc(Cc3cccn3C)n2-c2ccc(F)cc2)c1	0	1	3	-6	-19
COC(=O)n1c(=S)oc2cc(Cl)ccc21	1	3	61*	-9	·
N#Cc1c(-c2ccccc2Cl)noc1/C=C/Nc1ccc(C(=O)O)cc1	1	+	-1	52*	-11
CCOc1cc(N2CCOCC2)c(OCC)cc1NS(=O)(=O)c1cc(NC(C)=O)ccc1OC	·	20	·	59*	-12
Cc1cc(-c2csc(N)n2)c(C)n1C	1	107*	4	118*	22
COc1ccc(C(=O)NC(=S)NC2CCSC2=O)cc1 (stereo not drawn)	0	0	-7	-3	38*
Cc1ccc(S(=O)(=O)N2c3ccccc3OCC2c2ccccc2)cc1 (stereo not drawn)	-1	3	2	5	2
Cc1ccc(C(=O)CSc2n[nH]c(-c3ccco3)n2)cc1C	0	9	1	27	2
Cc1ccc(O)c(C(=O)c2cnc3c(c2)CN(CCC(C)C)C(=O)N3)c1	0	4	-6	6	1
O=C(/C=C/c1ccco1)Nc1cc(Cl)ccc1C(=O)O	1	+	1	89*	0
CN(C)c1ccc(C2Nc3cccc4cccc(c34)N2)cc1	·	2	·	7	-42
O/N=C/c1ccc2cccc(O)c2n1	3.7*	-3	-3	10	9

Screens as filed in PubChem.
